Data from PubChem BioAssay (Tox21).
Values joined by “and” are separate entries in the source; they are usually repeats but may differ in a detail not shown here. Equal entries are not always repeated. Inconclusive results are not listed. Entries that show only a call come without a potency. Active and inactive are the calls of the source. Unless noted, calls follow the shape of the dose curve; as a rule, active = well fitted curve in the direction sought with a large enough effect in the repeat runs; inconclusive = weak or mixed curves; inactive = no such curve, though single readings can be large; an effect the other way counts as inactive or inconclusive.

What was measured:
[1] = qHTS assay to identify small molecule agonists of the RXR signaling pathway - cell viability counter screen (AID 1159529); also: nearly all actives have a fitted effect of over 50% in size; also: potency is read from the fitted curve at half-maximal effect
How it was run: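 Compounds dissolved in DMSO were pinned onto HEK 293T cells carrying a beta-lactamase reporter under RXR-alpha control and incubated 16 hr. Cytotoxicity was then quantified by CellTiter-Glo luminescence.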

[2] = qHTS assay to identify small molecule antagonists of the estrogen related receptor (ERR) signaling pathway from Tox21 library - cell viability counter screen (AID 1224834); also: nearly all actives have a fitted effect of over 30% in size; also: potency is read from the fitted curve at half-maximal effect
How it was run: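 After 17.5 h of compound exposure at 37 C, ERR cells are incubated with CellTiter-Fluor for 30 min and fluorescence intensity serves as the viability measure.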

[3] = target: Luciferin 4-monooxygenase (Photinus pyralis) (UniProt P08659); experiment: qHTS assay to identify small molecule inhibitors of firefly luciferase (AID 1224835); also: nearly all actives have a fitted effect of over 25% in size; also: potency is read from the fitted curve at half-maximal effect
Sequence of Luciferin 4-monooxygenase (Photinus pyralis) (P08659 whole entry, looked up): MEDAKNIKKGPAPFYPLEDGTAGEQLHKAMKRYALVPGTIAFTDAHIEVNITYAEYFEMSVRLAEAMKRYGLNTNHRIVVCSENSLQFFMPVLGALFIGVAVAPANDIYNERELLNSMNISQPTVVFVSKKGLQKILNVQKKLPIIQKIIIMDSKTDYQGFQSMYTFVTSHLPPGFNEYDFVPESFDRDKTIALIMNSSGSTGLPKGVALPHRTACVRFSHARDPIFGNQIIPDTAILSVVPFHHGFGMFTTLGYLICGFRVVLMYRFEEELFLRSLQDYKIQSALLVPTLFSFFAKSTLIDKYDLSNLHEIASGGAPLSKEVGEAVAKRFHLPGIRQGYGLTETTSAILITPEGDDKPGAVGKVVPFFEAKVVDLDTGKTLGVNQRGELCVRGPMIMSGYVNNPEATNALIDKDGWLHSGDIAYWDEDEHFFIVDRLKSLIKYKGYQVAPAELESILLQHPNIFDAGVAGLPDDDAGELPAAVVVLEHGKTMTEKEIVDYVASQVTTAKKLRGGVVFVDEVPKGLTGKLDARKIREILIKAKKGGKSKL
How it was run: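 Biochemical qHTS: compounds run as interplate titrations against purified firefly enzyme, with D-luciferin and ATP each at its KM concentration. Light output recorded by CCD imaging.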

[4] = qHTS assay to identify small molecule agonists of the constitutive androstane receptor (CAR) signaling pathway - cell viability counter screen (AID 1224836); also: nearly all actives have a fitted effect of over 45% in size; also: potency is read from the fitted curve at half-maximal effect
How it was run: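 23 h treatment, 37 C, 5% CO2. Cell line: HepG2 stably expressing hCAR with a CYP2B6-2.2kb construct. Co-treatment: PK11195, 0.75 uM final. Read-out: CellTiter-Fluor fluorescence intensity.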

[5] = qHTS assay to identify small molecule antagonists of the constitutive androstane receptor (CAR) signaling pathway - cell viability counter screen (AID 1224837); also: nearly all actives have a fitted effect of over 45% in size; also: potency is read from the fitted curve at half-maximal effect
How it was run: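 Counter screen run in HepG2-CYP2B6-hCAR cells: 4 hr settle, compound titration (15 concentrations) with 50 nM CITCO, 23 hr at 37 C/5% CO2, CellTiter-Fluor fluorescence.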

[6] = qHTS assay to identify small molecule antagonists of the estrogen related receptor signaling pathway with the pleiotropic PPARgamma coactivator (PGC) from Tox21 10K library - cell viability counter screen (AID 1224840; active = well fitted cell-killing curve with a large enough effect in the repeat runs, not every such curve was filed as active; also: nearly all actives have a fitted effect of over 40% in size; also: potency is read from the fitted curve at half-maximal effect)
How it was run: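 Following seeding of 2,000 PGC/ERR cells/well and 6 hours' incubation, test compounds were delivered in DMSO. The plates then sat 17.5 hours at 37 C before a fluorogenic live-cell protease reagent (CellTiter-Fluor) was read after 30 min.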

[7] = qHTS assay to identify small molecule antagonists of the estrogen related receptor signaling pathway with the pleiotropic PPARgamma coactivator (PGC) from Tox21 10K library (AID 1224841; call rule not given here; also: actives are mostly falling curves and most rising ones were filed inactive; nearly all actives have a fitted effect of over 50% in size; also: potency is read from the fitted curve at half-maximal effect)
How it was run: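 qHTS antagonist format: PGC/ERR cells, 2k/well, compound in DMSO by pin transfer after 6 h attachment, 18 h treatment at 37 C, One-Glo luminescence read at 30 min.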

[8] = qHTS assay to identify small molecule agonists of the estrogen related receptor signaling pathway with the pleiotropic PPARgamma coactivator (PGC) from Tox21 10K library (AID 1224842); also: nearly all actives have a fitted effect of over 15% in size
How it was run: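 PGC/ERR reporter cell line, 2,000 cells per well, incubated 6 h at 37 C before 23 nL compound in DMSO was added. After 18 h at 37 C, One-Glo luminescence read following 30 min at room temperature.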

[9] = target: Thyrotropin receptor (Homo sapiens) (UniProt P16473); experiment: qHTS assay to identify small molecule agonists of the thyroid stimulating hormone receptor (TSHR) signaling pathway (AID 1224843; calls by dose curve; also: nearly all actives have a fitted effect of over 45% in size)
Sequence of Thyrotropin receptor (Homo sapiens) (P16473 whole entry, looked up): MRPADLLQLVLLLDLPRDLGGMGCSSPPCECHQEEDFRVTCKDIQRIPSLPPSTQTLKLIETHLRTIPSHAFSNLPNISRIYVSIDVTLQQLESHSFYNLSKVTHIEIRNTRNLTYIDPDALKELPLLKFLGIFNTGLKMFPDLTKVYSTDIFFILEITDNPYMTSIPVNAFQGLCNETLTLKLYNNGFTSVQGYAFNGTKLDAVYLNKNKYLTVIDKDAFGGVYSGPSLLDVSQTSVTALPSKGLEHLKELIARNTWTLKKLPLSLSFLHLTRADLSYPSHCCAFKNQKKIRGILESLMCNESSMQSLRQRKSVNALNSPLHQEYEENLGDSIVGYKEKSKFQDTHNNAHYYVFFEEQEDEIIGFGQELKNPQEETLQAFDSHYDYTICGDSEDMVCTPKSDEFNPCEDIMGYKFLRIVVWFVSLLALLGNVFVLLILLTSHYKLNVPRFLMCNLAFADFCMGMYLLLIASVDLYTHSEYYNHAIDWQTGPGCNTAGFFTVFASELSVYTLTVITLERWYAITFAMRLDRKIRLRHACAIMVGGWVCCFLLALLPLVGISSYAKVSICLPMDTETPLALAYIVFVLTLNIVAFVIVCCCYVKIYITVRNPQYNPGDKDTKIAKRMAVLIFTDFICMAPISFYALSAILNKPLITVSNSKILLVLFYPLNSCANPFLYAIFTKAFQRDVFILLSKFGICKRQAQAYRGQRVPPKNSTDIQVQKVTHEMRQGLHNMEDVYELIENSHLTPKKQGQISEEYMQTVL
How it was run: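 Steps: seed 800 TSHR-HEK293 cells per well; add test compound and hold 30 min at ambient temperature; dispense cAMP-d2 then anti-cAMP cryptate; incubate 1 h at ambient; measure fluorescence intensity.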

[10] = qHTS assay to identify small molecule antagonists of the retinoic acid receptor (RAR) signaling pathway (AID 1159552; also: nearly all actives have a fitted effect of over 50% in size)
How it was run: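 Test chemicals and DMSO controls were pin-transferred onto C3RL4 cells a day after seeding; retinol (1 uM final) followed at once. Luminescent reporter output was quantified after 6 hr of co-incubation and 30 min with detection reagent.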

[11] = qHTS assay to identify small molecule agonists of the retinoic acid receptor (RAR) signaling pathway (AID 1159553); also: potency is read from the fitted curve at half-maximal effect
How it was run: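 Reporter readout comes from luciferase under RARE control in C3RL4 cells; compound exposure lasts 6 hr at 37 C in 5% CO2, and luminescence is recorded following a 30 min room-temperature incubation with reagent.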

[12] = qHTS assay to identify small molecule antagonists of the retinoid acid receptor (RAR) signaling pathway - cell viability counter screen (AID 1159551); also: nearly all actives have a fitted effect of over 35% in size
How it was run: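 Retinol-stimulated (1 uM final) C3RL4 cells, compound 6 h, 37 C; readout CellTiter-Glo luminescence (ATP) after 30 min RT incubation.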

[13] = target: Nuclear receptor subfamily 1 group I member 3 (Homo sapiens) (UniProt Q14994); experiment: qHTS assay to identify small molecule antagonists of the constitutive androstane receptor (CAR) signaling pathway (AID 1224838);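 also: HepG2 cells stably expressing hCAR with CYP2B6 luciferase reporter stimulated by CITCO; nearly all actives have a fitted effect of over 40% in size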
Sequence of Nuclear receptor subfamily 1 group I member 3 (Homo sapiens) (Q14994 whole entry, looked up): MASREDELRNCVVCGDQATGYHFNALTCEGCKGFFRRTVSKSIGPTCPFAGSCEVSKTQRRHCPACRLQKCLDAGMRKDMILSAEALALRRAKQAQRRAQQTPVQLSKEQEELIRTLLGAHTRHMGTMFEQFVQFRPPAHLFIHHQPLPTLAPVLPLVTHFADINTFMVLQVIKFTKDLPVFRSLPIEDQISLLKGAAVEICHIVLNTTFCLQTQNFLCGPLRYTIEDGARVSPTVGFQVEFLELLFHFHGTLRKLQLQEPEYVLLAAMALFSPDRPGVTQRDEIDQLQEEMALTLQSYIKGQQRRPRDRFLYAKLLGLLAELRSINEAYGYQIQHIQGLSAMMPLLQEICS
How it was run: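 Cell line: HepG2 double-stable for hCAR and CYP2B6-2.2kb reporter. Agonist: CITCO, 50 nM final. Compounds: 15 concentrations, 24 h, 37 C. Detection: ONE-Glo luminescence.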

[14] = target: Nuclear receptor subfamily 1 group I member 3 (Homo sapiens) (UniProt Q14994); experiment: qHTS assay to identify small molecule agonists of the constitutive androstane receptor (CAR) signaling pathway (AID 1224839); also: nearly all actives have a fitted effect of over 15% in size; also: potency is read from the fitted curve at half-maximal effect
How it was run: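 Compounds tested at 15 concentrations on HepG2 cells stably harbouring hCAR and CYP2B6-2.2kb reporter constructs, co-treated with PK11195 (0.75 uM final), 24 h at 37 C; luminescent reporter signal quantified.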

Row | SMILES | Potency [1] | Potency [2] | Potency [3] | Potency [4] | Potency [5] | Potency [6] | Potency [7] | Potency [8] | Potency [9] | Potency [10] | Potency [11] | Potency [12] | Potency [13] | Potency [14]
1 | Oc1cccc(Cl)c1 | inactive | inactive | inactive | inactive | inactive | inactive | inactive | inactive | inactive |  |  |  |  | 
2 | COc1cc(CC(C)N)c(OC)cc1Br (centres undefined) | inactive |  | inactive | inactive |  |  |  |  | inactive | inactive |  |  |  | 
3 | CCCC[N+]1(C)[C@@H]2CC(OC(=O)[C@H](CO)c3ccccc3)C[C@H]1[C@@H]1O[C@@H]12 (some centres undefined) | inactive | inactive | inactive | inactive | inactive | inactive |  |  | inactive |  |  |  |  | 
4 | C[C@H]1[C@@H]2Cc3ccc(O)cc3[C@@]1(C)CCN2C | inactive | inactive | inactive | inactive | inactive | inactive | inactive |  | inactive | inactive | inactive |  |  | 
5 | C=CCc1ccccc1O | inactive | inactive | inactive | inactive | inactive |  | inactive |  |  | inactive | inactive |  |  | 
6 | [Cl-].[Cl-].[Hg+2] | 3.08 µM (active) and 3.09 µM (active) | 6.08 µM (active) and 4.33 µM (active) |  | 60.8 µM (active) and 7.7 µM (active) | 60.8 µM (active) and 5.45 µM (active) | 15.3 µM (active) and 2.43 µM (active) |  |  |  |  |  |  |  | 
7 | C[C@]12CC[C@H]3[C@@H](CCC4=CC(=O)CC[C@@H]43)[C@@H]1CC[C@@H]2OC(=O)CCc1ccccc1 |  | inactive | inactive | inactive | inactive | inactive | inactive | inactive | inactive | inactive | inactive | inactive | inactive | inactive
8 | CC(=O)NNc1ccccc1 | inactive |  |  | inactive | inactive |  | inactive |  | inactive | inactive | inactive |  | inactive | 
9 | N#CC(C#N)=C(C#N)C#N | inactive | inactive | inactive | inactive | inactive | inactive | 1.8 µM (active) |  | inactive | inactive | inactive |  | inactive | 
10 | C=CC(=O)OCC |  | inactive | inactive | inactive | inactive | inactive |  |  |  | inactive | inactive | inactive | inactive | inactive
11 | O=[N+]([O-])O[C@H]1CO[C@H]2[C@@H]1OC[C@H]2O[N+](=O)[O-] | inactive | inactive | inactive | inactive | inactive | inactive | inactive |  | inactive |  |  |  |  | 
12 | C=C(Cl)Cl | inactive | inactive | inactive | inactive | inactive | inactive | inactive |  | inactive |  | inactive |  | inactive | inactive
13 | O=C(N[C@H]1CN2CCC1CC2)c1ccc2c(c1)OCCO2 | inactive | inactive | inactive |  | inactive | inactive | inactive |  | inactive | inactive | inactive |  | inactive | inactive
14 | CCSCc1ccccc1OC(=O)NC |  | inactive | inactive | inactive | inactive | inactive |  |  |  | inactive | inactive | inactive | inactive | 27.3 µM (active)
15 | Nc1ccc2c(c1)Cc1ccccc1-2 |  | inactive | 39.7 µM (active) | inactive | inactive | inactive | inactive |  |  | inactive | 10.8 µM (active) | inactive | inactive | 48.3 µM (active)
16 | OCCCl |  | inactive | inactive | inactive | inactive | inactive |  |  |  | inactive | inactive | inactive | inactive | inactive
17 | Nc1cccc2ccccc12 |  | inactive | inactive | inactive | inactive | inactive |  |  | inactive |  |  |  | inactive | 
